Assay results reported in the supplement of paper PMC11732987, “Enantioselective OTUD7B fragment discovery through chemoproteomics screening and high-throughput optimisation” (Communications Chemistry, 2025).

Key:
Test in all cases: log2 ratio of Biotin-Ahx-Ub-VS probe labelling (fragment/DMSO); higher = less target engagement (more negative = stronger competition), active = hit call of the paper (q ≤ 0.05, log2 ratio ≤ -1)
Conditions in all cases: compound concentration: 200 uM; treatment time: 3 h
USP42 = biological target: T1, USP42 (UniProt Q9H9J4)
T1 sequence (whole entry): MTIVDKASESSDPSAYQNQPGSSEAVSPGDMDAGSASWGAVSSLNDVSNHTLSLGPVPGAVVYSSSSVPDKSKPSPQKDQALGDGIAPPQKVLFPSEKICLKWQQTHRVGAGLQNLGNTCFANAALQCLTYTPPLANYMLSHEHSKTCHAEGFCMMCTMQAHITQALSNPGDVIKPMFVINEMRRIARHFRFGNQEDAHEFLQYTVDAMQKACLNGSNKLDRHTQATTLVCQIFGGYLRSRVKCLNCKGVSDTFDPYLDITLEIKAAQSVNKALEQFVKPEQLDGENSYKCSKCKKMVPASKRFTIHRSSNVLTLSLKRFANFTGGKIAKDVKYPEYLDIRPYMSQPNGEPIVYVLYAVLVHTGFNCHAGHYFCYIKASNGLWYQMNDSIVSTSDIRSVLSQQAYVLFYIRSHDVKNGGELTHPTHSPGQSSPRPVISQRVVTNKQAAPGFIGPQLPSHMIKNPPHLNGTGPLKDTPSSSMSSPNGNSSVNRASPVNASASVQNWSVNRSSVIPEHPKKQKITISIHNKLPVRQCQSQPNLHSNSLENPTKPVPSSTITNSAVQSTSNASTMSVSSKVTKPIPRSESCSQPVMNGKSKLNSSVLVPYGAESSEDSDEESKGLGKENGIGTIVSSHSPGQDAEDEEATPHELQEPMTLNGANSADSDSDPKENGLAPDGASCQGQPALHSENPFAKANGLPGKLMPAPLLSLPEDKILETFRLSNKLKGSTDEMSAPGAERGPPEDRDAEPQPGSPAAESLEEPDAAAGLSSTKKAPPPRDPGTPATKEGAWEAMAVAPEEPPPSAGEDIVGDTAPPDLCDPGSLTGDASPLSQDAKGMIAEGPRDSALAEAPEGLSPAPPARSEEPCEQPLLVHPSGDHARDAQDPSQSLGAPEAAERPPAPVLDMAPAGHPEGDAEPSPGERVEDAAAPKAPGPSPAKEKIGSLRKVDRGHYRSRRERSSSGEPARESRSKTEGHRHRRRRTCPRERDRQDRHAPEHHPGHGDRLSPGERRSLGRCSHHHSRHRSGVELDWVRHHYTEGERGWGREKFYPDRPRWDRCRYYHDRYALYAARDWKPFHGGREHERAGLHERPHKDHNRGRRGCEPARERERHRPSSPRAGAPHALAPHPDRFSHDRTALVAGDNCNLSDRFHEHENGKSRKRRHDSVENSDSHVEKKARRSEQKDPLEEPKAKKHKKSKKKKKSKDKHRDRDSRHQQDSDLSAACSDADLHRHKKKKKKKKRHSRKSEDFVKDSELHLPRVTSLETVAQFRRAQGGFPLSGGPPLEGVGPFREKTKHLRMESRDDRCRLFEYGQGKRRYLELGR
How it was run: (§1)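 HEK293T lysate (495 µg per sample, in Tris/CHAPS/IGEPAL buffer with protease inhibitors) was treated in triplicate with fragment at 200 µM or with DMSO for 3 h. It was then treated with Biotin-Ahx-Ub-VS (0.5 µM final) for 1 h. Labelled DUBs were NeutrAvidin-enriched, digested with LysC and trypsin, and run by diaPASEF LC-MS/MS. Spectronaut label-free quantities were global-median-normalised. Values are average log2 ratios fragment/DMSO by unpaired t-test, using proteins with ≥2 unique peptides.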

USP46 = USP46 (UniProt P62068)
Sequence of USP46 (P62068 whole entry): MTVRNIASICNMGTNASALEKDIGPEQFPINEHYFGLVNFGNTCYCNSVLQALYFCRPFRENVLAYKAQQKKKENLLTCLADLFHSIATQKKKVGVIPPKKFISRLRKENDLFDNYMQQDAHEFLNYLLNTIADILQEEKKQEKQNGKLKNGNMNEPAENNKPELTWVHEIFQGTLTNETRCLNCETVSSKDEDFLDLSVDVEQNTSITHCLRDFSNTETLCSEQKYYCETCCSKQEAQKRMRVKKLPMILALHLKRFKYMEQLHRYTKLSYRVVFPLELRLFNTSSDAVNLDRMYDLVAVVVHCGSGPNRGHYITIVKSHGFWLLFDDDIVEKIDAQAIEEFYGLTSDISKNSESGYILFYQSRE
How it was run: as §1

USP47 = biological target: T2, USP47 (UniProt Q96K76)
T2 sequence (whole entry): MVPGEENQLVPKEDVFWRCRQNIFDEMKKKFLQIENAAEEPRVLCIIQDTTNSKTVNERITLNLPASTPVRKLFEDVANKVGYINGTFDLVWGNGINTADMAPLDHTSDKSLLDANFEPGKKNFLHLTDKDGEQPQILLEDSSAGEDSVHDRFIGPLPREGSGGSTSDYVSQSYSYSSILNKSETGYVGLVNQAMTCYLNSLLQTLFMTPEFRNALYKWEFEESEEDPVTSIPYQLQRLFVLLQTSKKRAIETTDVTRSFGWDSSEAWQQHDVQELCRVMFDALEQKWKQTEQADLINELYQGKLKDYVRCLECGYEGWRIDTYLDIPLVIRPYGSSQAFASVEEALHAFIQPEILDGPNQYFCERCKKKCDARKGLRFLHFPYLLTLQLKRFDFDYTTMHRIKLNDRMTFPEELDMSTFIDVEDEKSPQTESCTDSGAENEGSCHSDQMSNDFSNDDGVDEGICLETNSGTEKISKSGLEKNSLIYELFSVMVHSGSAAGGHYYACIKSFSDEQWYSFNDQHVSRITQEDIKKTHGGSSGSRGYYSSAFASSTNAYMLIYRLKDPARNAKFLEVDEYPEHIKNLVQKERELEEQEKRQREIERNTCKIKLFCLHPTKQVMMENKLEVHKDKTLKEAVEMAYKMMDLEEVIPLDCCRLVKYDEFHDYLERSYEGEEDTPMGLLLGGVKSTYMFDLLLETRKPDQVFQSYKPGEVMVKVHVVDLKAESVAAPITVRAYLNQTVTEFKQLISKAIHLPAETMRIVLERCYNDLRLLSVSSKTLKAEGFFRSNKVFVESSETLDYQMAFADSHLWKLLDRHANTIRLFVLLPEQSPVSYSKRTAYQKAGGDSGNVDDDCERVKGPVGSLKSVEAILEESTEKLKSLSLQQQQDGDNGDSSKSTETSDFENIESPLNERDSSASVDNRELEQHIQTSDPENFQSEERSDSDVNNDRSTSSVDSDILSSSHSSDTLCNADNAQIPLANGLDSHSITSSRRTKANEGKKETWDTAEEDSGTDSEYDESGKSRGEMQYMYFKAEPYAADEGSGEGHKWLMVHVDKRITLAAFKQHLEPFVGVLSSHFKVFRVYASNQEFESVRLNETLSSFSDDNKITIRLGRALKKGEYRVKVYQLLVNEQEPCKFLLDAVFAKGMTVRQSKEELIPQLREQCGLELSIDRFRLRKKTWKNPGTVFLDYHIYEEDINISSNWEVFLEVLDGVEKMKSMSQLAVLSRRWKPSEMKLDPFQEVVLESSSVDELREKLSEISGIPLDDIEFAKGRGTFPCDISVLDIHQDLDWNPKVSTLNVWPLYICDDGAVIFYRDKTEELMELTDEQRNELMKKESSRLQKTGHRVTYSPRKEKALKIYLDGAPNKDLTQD
How it was run: as §1

USP48 = biological target: T3, USP48 (UniProt Q86UV5)
T3 sequence (whole entry): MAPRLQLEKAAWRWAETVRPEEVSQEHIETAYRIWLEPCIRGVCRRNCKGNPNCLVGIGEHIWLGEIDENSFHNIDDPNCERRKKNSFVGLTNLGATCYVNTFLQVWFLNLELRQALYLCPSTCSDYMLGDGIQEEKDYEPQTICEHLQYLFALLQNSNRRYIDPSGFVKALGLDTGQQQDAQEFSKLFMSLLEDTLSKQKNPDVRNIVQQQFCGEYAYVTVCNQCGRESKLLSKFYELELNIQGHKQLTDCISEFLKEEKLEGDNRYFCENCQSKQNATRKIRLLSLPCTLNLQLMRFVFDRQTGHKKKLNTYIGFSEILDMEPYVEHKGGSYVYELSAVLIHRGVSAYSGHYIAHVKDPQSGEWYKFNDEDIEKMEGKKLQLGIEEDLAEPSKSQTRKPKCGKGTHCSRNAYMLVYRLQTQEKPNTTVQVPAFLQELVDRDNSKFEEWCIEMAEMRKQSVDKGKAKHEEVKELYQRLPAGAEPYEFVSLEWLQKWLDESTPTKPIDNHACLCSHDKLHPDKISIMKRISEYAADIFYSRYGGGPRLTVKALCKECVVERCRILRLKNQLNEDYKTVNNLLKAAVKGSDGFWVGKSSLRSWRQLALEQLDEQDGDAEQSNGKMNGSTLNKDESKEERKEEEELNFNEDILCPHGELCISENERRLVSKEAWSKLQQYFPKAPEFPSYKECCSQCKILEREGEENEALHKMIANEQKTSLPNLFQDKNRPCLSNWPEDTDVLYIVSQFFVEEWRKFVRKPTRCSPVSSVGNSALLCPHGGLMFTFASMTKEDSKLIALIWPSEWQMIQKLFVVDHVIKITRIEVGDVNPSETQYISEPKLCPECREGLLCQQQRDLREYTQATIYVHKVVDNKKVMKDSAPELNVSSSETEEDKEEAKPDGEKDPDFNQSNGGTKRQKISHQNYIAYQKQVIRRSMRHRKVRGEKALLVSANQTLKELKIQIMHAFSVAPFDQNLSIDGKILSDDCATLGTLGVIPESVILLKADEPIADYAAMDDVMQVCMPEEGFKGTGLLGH
How it was run: as §1

USP5 = biological target: T4, USP5 (UniProt P45974)
T4 sequence (whole entry): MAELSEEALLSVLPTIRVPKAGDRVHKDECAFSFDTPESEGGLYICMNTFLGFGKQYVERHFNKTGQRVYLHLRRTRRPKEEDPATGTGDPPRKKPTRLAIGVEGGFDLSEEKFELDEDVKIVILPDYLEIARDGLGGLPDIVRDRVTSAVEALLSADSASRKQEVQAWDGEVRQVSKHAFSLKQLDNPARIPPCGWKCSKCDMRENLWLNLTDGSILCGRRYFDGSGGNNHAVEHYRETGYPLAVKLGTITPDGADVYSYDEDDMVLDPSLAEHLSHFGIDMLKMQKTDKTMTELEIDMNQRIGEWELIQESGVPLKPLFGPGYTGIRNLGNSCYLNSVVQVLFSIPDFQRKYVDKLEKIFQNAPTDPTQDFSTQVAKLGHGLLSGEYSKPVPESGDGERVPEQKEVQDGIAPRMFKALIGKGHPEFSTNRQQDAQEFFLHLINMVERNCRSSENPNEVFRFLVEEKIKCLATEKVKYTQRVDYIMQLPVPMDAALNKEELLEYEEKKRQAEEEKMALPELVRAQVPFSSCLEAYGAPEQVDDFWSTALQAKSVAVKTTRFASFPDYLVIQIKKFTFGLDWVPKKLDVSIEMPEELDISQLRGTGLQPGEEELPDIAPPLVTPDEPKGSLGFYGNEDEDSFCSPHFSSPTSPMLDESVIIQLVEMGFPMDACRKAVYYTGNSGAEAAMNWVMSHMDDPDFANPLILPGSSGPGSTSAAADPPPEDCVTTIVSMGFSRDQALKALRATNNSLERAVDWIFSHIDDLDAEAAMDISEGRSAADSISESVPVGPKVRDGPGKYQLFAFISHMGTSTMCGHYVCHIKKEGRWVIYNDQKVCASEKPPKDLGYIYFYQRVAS
How it was run: as §1

USP54 = USP54 (UniProt Q70EL1)
Sequence of USP54 (Q70EL1 whole entry): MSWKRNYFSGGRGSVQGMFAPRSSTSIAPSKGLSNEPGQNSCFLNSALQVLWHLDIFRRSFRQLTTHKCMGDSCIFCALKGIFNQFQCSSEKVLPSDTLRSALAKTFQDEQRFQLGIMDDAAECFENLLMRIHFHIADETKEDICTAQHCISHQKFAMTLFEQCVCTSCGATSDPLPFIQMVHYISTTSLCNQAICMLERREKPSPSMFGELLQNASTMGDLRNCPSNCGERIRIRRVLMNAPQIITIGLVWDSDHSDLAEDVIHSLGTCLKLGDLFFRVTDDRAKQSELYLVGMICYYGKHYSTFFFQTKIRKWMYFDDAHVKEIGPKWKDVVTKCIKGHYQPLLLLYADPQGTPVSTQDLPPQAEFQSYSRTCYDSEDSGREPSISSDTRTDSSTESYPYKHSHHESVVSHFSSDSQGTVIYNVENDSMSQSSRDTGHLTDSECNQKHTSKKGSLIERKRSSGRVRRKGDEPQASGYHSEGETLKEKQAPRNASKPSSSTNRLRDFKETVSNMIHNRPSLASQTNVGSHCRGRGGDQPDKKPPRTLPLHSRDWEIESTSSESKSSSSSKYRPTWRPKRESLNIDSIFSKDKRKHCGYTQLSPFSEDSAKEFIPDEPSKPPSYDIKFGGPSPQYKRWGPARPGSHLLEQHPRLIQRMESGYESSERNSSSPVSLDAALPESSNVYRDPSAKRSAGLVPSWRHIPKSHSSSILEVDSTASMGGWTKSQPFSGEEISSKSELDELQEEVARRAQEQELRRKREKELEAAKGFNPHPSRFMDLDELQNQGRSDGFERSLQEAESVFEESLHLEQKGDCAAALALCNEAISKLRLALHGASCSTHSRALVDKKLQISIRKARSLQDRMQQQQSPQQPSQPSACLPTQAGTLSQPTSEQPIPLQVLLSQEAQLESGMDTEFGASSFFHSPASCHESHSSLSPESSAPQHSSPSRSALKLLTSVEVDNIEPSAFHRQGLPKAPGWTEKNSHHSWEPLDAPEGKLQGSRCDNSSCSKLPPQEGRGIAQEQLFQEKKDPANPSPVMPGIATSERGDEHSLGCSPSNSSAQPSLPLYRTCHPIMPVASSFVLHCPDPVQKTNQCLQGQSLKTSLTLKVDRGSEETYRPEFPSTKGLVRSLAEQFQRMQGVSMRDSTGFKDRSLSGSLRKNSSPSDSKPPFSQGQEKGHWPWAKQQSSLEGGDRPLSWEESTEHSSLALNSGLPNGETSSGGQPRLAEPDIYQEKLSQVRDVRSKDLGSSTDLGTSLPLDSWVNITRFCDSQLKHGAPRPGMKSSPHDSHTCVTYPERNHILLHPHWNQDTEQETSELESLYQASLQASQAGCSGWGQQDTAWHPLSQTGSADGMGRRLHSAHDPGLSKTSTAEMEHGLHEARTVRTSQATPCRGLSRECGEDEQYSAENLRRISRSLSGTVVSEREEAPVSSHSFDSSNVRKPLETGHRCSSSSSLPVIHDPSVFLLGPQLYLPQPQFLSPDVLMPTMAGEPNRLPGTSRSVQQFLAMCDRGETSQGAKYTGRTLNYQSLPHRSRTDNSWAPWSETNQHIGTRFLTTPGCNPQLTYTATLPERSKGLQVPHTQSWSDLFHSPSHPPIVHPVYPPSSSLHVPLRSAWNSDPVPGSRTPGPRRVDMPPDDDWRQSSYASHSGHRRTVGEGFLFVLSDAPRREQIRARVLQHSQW
How it was run: as §1

USP7 = USP7 (UniProt Q93009)
Sequence of USP7 (Q93009 whole entry, looked up): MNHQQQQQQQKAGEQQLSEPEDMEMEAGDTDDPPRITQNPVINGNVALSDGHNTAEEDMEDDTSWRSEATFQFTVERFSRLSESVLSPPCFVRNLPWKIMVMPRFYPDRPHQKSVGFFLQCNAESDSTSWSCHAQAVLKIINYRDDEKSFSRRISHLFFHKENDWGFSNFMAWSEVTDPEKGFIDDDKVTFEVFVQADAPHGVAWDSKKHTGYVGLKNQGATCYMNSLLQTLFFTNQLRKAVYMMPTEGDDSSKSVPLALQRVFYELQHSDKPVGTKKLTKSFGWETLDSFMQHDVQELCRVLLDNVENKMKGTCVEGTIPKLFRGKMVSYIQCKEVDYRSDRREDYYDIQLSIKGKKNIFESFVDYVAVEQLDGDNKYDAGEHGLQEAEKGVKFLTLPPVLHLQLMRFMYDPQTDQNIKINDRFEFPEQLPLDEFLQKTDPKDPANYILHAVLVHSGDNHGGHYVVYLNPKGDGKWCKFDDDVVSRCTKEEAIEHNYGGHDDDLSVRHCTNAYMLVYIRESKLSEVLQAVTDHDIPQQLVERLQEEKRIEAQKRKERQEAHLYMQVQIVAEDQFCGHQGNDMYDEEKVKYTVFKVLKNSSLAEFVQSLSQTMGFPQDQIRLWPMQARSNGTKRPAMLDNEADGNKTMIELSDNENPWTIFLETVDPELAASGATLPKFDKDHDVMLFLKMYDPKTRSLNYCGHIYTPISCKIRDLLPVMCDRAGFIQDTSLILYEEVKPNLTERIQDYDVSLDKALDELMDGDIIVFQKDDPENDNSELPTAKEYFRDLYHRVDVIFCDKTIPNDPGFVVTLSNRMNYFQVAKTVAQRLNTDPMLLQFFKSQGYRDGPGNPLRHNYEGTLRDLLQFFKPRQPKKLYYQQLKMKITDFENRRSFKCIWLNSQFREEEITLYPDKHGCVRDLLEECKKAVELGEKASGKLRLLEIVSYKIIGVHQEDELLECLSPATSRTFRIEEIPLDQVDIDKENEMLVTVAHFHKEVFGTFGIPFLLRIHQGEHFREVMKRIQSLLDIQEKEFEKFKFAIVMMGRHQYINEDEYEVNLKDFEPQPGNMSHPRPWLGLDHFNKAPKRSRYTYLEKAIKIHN
How it was run: as §1

USP8 = biological target: T5, USP8 (UniProt P40818)
T5 sequence (whole entry): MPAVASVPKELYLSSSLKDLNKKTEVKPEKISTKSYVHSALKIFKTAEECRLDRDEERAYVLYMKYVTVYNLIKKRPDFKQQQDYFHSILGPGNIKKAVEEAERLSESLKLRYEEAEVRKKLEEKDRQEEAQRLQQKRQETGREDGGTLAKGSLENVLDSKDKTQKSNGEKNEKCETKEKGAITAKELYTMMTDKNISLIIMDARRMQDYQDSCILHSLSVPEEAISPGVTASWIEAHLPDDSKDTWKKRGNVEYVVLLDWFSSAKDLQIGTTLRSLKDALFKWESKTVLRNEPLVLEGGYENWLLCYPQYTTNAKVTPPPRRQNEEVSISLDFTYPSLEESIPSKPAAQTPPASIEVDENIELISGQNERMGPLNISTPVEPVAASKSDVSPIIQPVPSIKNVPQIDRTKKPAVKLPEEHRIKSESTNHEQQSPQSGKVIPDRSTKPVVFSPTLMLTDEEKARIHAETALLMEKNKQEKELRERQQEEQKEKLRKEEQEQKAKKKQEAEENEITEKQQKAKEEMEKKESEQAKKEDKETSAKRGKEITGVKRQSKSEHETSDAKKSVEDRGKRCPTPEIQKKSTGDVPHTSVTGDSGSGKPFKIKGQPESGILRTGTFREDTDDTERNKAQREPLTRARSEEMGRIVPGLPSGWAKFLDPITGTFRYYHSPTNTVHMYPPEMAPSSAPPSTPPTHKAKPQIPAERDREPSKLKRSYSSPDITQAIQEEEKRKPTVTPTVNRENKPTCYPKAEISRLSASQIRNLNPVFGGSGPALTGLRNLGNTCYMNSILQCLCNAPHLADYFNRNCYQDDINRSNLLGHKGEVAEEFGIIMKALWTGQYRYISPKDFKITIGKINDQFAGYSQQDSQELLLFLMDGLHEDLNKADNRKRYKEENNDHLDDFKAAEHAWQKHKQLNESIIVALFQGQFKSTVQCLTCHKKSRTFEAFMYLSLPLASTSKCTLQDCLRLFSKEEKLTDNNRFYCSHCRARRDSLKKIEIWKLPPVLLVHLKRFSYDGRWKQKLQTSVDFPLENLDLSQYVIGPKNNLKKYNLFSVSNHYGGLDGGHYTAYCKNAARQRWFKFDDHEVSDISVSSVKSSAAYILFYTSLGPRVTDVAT
How it was run: as §1

USP9X = USP9X (UniProt Q93008)
How it was run: as §1

UniProt O00487 = biological target: UniProt O00487
Sequence of UniProt O00487 (O00487 whole entry): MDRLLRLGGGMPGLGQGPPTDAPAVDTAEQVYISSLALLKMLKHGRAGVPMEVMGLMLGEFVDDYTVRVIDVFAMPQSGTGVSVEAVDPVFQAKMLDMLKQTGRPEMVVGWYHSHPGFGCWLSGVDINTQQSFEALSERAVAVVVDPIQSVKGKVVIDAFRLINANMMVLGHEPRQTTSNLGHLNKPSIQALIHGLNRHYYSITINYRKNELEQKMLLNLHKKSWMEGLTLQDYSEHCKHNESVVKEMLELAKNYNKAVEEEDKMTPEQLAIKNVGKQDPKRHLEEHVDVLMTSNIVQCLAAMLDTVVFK
How it was run: as §1

Measured: log2 ratio of Biotin-Ahx-Ub-VS probe labelling

O=C(CCl)NC1CCS(=O)(=O)c2ccccc21 (stereo not given)
inactive: USP42 -0.57 | USP46 -0.0772 | USP47 -0.498 | USP48 -0.471 | USP5 -0.0632 | USP54 0.689 | USP7 -0.288 | USP8 -0.538 | USP9X -0.445 | UniProt O00487 -0.242
